Results filed as inconclusive are left out. Entries that show only a call come without a potency. The source made the active and inactive calls. Calls come from the whole dose curve; as a rule, active = well fitted curve in the direction sought with a large enough effect; inconclusive = small, poorly fitted or top-dose-only effect, or another doubt; inactive = no such curve, though single readings can be large; an effect the other way counts as inactive or inconclusive.
Columns and labels:
[1] = target: Aldehyde dehydrogenase, mitochondrial (Homo sapiens) (UniProt P05091); assay: qHTS for Inhibitors of the Aldehyde Dehydrogenase Family (ALDH2) Primary screen (AID 2061308); note: nearly all actives have a fitted effect of over 55% in size
[2] = target: Retinaldehyde dehydrogenase 3 (Homo sapiens) (UniProt P47895); assay: qHTS for Inhibitors of the Aldehyde Dehydrogenase Family (ALDH1A3) Primary screen (AID 2061315)

SMILES	Potency [1]	Potency [2]
COCCNc1nc(C)nc2c1nc(-c1ccccc1)n2C1CCN(Cc2ccccc2)C1 (configuration not stated)	inactive	inactive
CC1(C)C=Cc2c(ccc3c2N=C2C(C)(C)[C@@H]4C[C@]56CCCN5C(=O)[C@@]4(C[C@]23O)NC6=O)O1	inactive	inactive
Cn1nnnc1Sc1ncnc2scc(-c3cccc(S(C)(=O)=O)c3)c12	inactive	inactive
Cc1cccc(NC(=O)c2cnn3c(C)cc(C)nc23)c1	inactive	inactive
Cc1ccc(-c2ccc(CNc3nc(-c4ccccc4C(C)C)ncc3F)cc2)cn1	inactive	inactive
CCc1cccc(CC)c1OCc1cc(C2Nc3ccccc3C(=O)N2Cc2ccco2)ccc1OC (configuration not stated)	inactive	inactive
Cc1cn2c(-c3cn[nH]c3)cnc2c(Nc2ccc(C(=O)N3CCNCC3)cc2F)n1	inactive	inactive
N#Cc1nc(Nc2cccc(-c3ccccc3)c2)nc(NC2CCCC2)n1	inactive	inactive
COc1ccc(OC)c(C2=Nn3c(nnc3-c3cccc(OC)c3OC)SC2)c1	inactive	inactive
COc1cc(O)c(C(CC(=O)N2CCOCC2)c2ccc3c(c2)OCO3)c(OC)c1 (configuration not stated)	inactive	inactive
c1ccc(CNc2nc(-c3cccs3)nc3ccccc23)cc1	inactive	inactive
Cc1ccc(OCCn2c(CCNC(=O)c3ccco3)nc3ccccc32)cc1	inactive	inactive
Cc1ccc2nsnc2c1S(=O)(=O)Nc1cccc2cccnc12	inactive	inactive
COc1cc(O)c(C(CC(=O)N2CCCC(C)C2)c2ccc3c(c2)OCO3)c(OC)c1 (configuration not stated)	inactive	inactive
NC(=O)C1CCN(c2nccc(-c3ccc(Br)cc3)n2)CC1	inactive	inactive
CCC1CCC(C(=O)Nc2ccc(S(=O)(=O)Nc3nccs3)cc2)CC1 (configuration not stated)	inactive	inactive
OC(c1ccccc1)(c1ccccc1)c1cnc2ccccn12	inactive	inactive
COc1ccc(CCC(=O)c2c(O)cc(O)cc2O[C@@H]2O[C@H](CO)[C@@H](O)[C@H](O)[C@H]2O)cc1	inactive	inactive
O=C(Nc1ccc(S(=O)(=O)Nc2nccs2)cc1)C1CC(OCc2ccccc2)C1 (configuration not stated)	inactive	inactive
O=C(O)c1ccc(-c2ccc3ncnc(NCC4CCCO4)c3c2)o1 (configuration not stated)	inactive	inactive
COc1ccc(CNc2ccc(S(=O)(=O)Nc3nccs3)cc2)c(O)c1	inactive	inactive

SMILES	Potency [1]	Potency [2]
COC(=O)N[C@H](C(=O)N1[C@@H]2CC[C@@H](C2)[C@H]1c1nc2ccc(-c3ccc4c(c3)C(F)(F)c3cc(-c5cnc([C@@H]6CCC7(CC7)N6C(=O)[C@@H](NC(=O)OC)C(C)C)[nH]5)ccc3-4)cc2[nH]1)C(C)C	inactive	inactive
COC(=O)[C@@H]1C2CC3c4[nH]c5ccccc5c4CCN3CC2CC[C@@H]1O (some centres not stated)	inactive	inactive
Cc1nnc(-c2ccccc2[N+](=O)[O-])n1CCCn1ccnc1	inactive	inactive
Fc1ccc(-c2noc(CCCCSc3nnc(-c4cccc5ccccc45)o3)n2)cc1	inactive	inactive
Nc1nc(NCc2ccc(-c3ccnc(C(F)(F)F)c3)cc2)c2ccccc2n1	inactive	inactive
Cc1ccnc(NC(=S)Nc2cccc([S+](=O)([O-])Nc3ccccc3F)c2)c1	inactive	inactive
CCCCN1C(=O)c2ccccc2C1=O	inactive	inactive
Cc1nc(N2CCOCC2)c2nc(-c3ccccc3)n(CC(C)(C)CN(C)C)c2n1	inactive	inactive
Cc1nc(-c2ccccc2)oc1-c1ccc2ncnc(NCCc3cnc[nH]3)c2c1	inactive	inactive
N#Cc1ccccc1S(=O)(=O)N1CCN(S(=O)(=O)c2ccc3c(c2)OCCO3)CC1	inactive	inactive
COc1ccc(C2Nc3cccc(OC)c3C(=O)N2Cc2ccco2)cc1COc1c(C)cc(NC(C)=O)cc1C (configuration not stated)	inactive	inactive
Cc1ccc(NC(=O)c2cnn3c(-c4ccccc4)cc(C)nc23)cc1	inactive	inactive
Clc1ccc(CN(CCCNc2ncnc(NCCCc3cnc[nH]3)n2)c2ccc(Br)cn2)cc1Cl	inactive	inactive
O=S(=O)(Nc1nccs1)c1ccc(NCc2ccc(Cl)cc2O)cc1	inactive	inactive
O=C1c2ccccc2C(=O)N1Cc1ccccn1	inactive	inactive
FC(F)(F)c1cc(-c2ccc(CNc3nc(-c4ccccc4C(F)(F)F)nc4ccccc34)cc2)cc(C(F)(F)F)c1	inactive	inactive
Cc1ccc(-c2cc(C(=O)Nc3ccncc3)c3ccccc3n2)cc1C	inactive	inactive
COc1ccc(C2=Nn3c(nnc3-c3ccccc3F)SC2)cc1OCC1CC1	inactive	inactive
Cc1ccc2c(c1)/C(=C\c1cc(Cl)c(O)c(Cl)c1)C(=O)N2	inactive	inactive
N#CN1CCC(NC(=O)c2cccc(F)c2)CC1	inactive	inactive
C#CCOc1ccc(C(C)=O)cc1-c1nnc2n1N=C(c1ccc(OC)c(OC)c1)CS2	inactive	inactive

SMILES	Potency [1]	Potency [2]
CCn1c2ccccc2c2cc(Nc3ccnc(NCCCN4CCOCC4)n3)ccc21	inactive	inactive
COc1cc(/C=C/CO)cc(OC)c1O[C@@H]1O[C@H](CO[C@@H]2O[C@H](CO)[C@@H](O)[C@H](O)[C@H]2O)[C@@H](O)[C@H](O)[C@H]1O	inactive	inactive
CCC(C)N(C)C(=O)Cn1nc(-c2ccc(C)cc2)ccc1=O (configuration not stated)	inactive	inactive
Cc1cc(NS(=O)(=O)c2ccc3c(c2)CCC(=O)N3)ccc1F	inactive	inactive
COC1CC(O[C@H]2CC[C@]3(C)C4CC[C@]5(C)C(C6=CC(=O)OC6)=CCC56OC46CC[C@@H]3C2)OC(C)C1O[C@@H]1O[C@H](CO[C@@H]2O[C@H](CO)[C@@H](O)[C@H](O)[C@H]2O)[C@@H](O)[C@H](O)[C@H]1O (some centres not stated)	inactive	inactive
CCN1CCCC1Cn1c(-c2ccccc2)nc2c(NC3CCCCC3)nc(C)nc21 (configuration not stated)	inactive	inactive
O=C(Nc1ccc2ccccc2c1)Nc1cccc(-c2ccncc2)n1	inactive	inactive
Cc1ccc(-c2cnn(CC(=O)N(C)C(C)c3ccco3)c(=O)c2)cc1 (configuration not stated)	inactive	inactive
OC[C@H]1O[C@@H](O[C@H]2[C@H](OCCc3ccccc3)O[C@H](CO)[C@@H](O)[C@@H]2O)[C@H](O)[C@@H](O)[C@@H]1O	inactive	inactive
CC(=O)Nc1sc2c(c1-c1nc3ccccc3s1)CCN(C(=O)OC(C)(C)C)C2	inactive	inactive
O=C(c1ccc2c(c1)ncn2-c1ccc(Cl)cc1)N1CCCCC1	inactive	inactive
Cc1ccc(NC(=O)c2ccc(-c3nc4ccccc4[nH]3)cc2)cc1Br	inactive	inactive
Cc1nnc(-c2cnn(C)c2N)n1Cc1cncn1C	inactive	inactive
Cc1cc(C)n2ncc(C(=O)NCc3ccccc3)c2n1	inactive	inactive
O=C(Nc1ccc2ccccc2c1)Nc1nnc(-c2ccc(Cl)cc2)s1	inactive	inactive
O=C(O)c1ccc2c(c1)C(=O)N([C@H](Cc1c3ccccc3cc3ccccc13)C(=O)O)C2=O	inactive	inactive
O=C(O)c1ccc(S(=O)(=O)N[C@H](Cc2c[nH]c3ccccc23)C(=O)O)cc1	inactive	inactive
Cc1cc(C)nc(Nc2nnc(N3CCN(c4cccc(C(F)(F)F)c4)CC3)s2)c1	inactive	inactive
COc1ccc(C2c3c(n(CCc4ccccc4)cnc3=N)Oc3ccc4ccccc4c32)cc1OC (configuration not stated)	inactive	inactive
C=C1C(=O)O[C@@H]2C(OC(=O)/C(C)=C\C)/C(C)=C\C(=O)/C=C(\C)C[C@H](O)[C@@H]12 (some centres not stated)	inactive	inactive
Cn1ccc2cc(-c3ccc4ncnc(NCc5cccc(F)c5)c4c3)ccc21	inactive	inactive

SMILES	Potency [1]	Potency [2]
N[C@H](C(=O)Nc1ccc(Cl)cc1C(=O)c1ccc[nH]1)c1ccccc1	inactive	inactive
O=C1CCCC2=C1C(c1[nH]ncc1Cl)N=C(c1nc3ccccc3o1)N2 (configuration not stated)	inactive	inactive
Fc1cc(Nc2nc(-c3ccncc3)nc3ccccc23)ccc1-c1ccc2[nH]ncc2c1	inactive	inactive
CCc1cccc(Nc2nn3c(=O)c4ccccc4nc3s2)c1	inactive	inactive
COc1ccc(NC(=S)N2CCN(c3cccc(C(F)(F)F)c3)CC2)nc1	inactive	inactive
Cc1ccc(NS(=O)(=O)c2cc3c(cc2Cl)NC(=O)CO3)cc1C	inactive	inactive
Cc1noc(C)c1-c1ccc2ncnc(NCc3ccc(Br)cc3)c2c1	inactive	inactive
COc1ccc(C2=Nn3c(nnc3-c3ccc(OC)cc3OC)SC2)c(OC)c1	inactive	inactive
N#Cc1ccnc(N2C(=O)CC[C@H]2C(=O)N(c2cncc(F)c2)[C@@H](C(=O)NC2CC(F)(F)C2)c2ccccc2Cl)c1	inactive	inactive
Cc1ccc(OCCn2c(CCN(C)C(=O)C3CCCCC3)nc3ccccc32)cc1	inactive	inactive
NC(=O)C1CCN(c2nnc(-c3ccc4c(c3)OCCCO4)s2)CC1	inactive	inactive
COc1ccc(C2Nc3ccccc3C(=O)N2Cc2ccccc2)cc1COc1c(C)cc(NC(C)=O)cc1C (configuration not stated)	inactive	inactive
CN1C(=O)CCc2cc(S(=O)(=O)Nc3ccc(Cl)c(Cl)c3)ccc21	inactive	inactive
Cc1ccc(-c2ccc(=O)n(CC(=O)N(C)C(C)c3cccs3)n2)cc1 (configuration not stated)	inactive	inactive
O=C(CN1C(=O)N/C(=C\c2cccn2-c2cccc(C(=O)O)c2)C1=O)Nc1cccc(Cl)c1	inactive	inactive
Cc1cc(C)nc(NC(=S)N2CCN(c3ccc4cnccc4c3)CC2)c1	inactive	inactive
Cc1csc(CNc2ncnc3ccc(-c4ccc5c(c4)OCO5)cc23)n1	inactive	inactive
O=C(CSc1nnc(-c2cccc(S(=O)(=O)N3CCCC3)c2)n1-c1ccccc1)Nc1ccccc1	inactive	inactive

Reference: PubChem BioAssay (NCATS)
